About 21,000 targets were measured; listed, in parts, are those with the largest changes and a random draw of the rest.

We go through 32 targets from the supplement of paper PMC12067093, “Discovery and optimisation of a covalent ligand for TRIM25 and its application to targeted protein ubiquitination” (Chemical Science, 2025).
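Note: competitive profiling in live THP-1 cells: cysteine peptides tagged with an iodoacetamide desthiobiotin (IA-DTB) probe, intensity after compound treatment relative to DMSO-treated cells.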

UniProt O95218, sequence (O95218 whole entry, looked up): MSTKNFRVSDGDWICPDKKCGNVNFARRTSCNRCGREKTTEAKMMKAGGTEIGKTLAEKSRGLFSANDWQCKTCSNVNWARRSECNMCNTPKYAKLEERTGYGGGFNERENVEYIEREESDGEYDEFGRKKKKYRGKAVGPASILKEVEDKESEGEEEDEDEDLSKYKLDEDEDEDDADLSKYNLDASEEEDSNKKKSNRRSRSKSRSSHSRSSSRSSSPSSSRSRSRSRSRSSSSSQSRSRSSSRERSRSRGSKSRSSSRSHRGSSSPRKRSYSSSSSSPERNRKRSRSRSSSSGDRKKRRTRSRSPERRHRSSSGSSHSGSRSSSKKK
UniProt Q96K80, sequence (Q96K80 whole entry, looked up): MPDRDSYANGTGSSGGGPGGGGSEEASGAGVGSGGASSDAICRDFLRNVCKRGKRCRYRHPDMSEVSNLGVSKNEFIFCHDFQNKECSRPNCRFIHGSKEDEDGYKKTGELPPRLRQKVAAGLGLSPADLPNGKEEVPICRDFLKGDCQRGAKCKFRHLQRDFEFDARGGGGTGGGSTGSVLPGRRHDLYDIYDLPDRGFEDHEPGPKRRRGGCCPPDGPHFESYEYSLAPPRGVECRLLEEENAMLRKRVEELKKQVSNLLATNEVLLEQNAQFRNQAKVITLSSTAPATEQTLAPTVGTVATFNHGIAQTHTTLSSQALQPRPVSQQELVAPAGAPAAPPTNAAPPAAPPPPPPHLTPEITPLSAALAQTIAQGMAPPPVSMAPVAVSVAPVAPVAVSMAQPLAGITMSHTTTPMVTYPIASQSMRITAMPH
UniProt P25490, sequence (P25490 whole entry, looked up): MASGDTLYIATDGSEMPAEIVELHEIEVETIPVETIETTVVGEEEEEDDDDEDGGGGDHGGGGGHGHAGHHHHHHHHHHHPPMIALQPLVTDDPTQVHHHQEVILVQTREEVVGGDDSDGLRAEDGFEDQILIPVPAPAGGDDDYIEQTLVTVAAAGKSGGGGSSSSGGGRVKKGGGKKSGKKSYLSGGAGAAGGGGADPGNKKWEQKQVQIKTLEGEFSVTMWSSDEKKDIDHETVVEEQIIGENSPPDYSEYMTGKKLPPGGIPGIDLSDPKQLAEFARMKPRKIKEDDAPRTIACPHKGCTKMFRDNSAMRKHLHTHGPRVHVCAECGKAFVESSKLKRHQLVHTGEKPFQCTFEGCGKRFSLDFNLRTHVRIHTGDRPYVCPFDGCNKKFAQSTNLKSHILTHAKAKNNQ
UniProt Q9Y4E5, sequence (Q9Y4E5 whole entry, looked up): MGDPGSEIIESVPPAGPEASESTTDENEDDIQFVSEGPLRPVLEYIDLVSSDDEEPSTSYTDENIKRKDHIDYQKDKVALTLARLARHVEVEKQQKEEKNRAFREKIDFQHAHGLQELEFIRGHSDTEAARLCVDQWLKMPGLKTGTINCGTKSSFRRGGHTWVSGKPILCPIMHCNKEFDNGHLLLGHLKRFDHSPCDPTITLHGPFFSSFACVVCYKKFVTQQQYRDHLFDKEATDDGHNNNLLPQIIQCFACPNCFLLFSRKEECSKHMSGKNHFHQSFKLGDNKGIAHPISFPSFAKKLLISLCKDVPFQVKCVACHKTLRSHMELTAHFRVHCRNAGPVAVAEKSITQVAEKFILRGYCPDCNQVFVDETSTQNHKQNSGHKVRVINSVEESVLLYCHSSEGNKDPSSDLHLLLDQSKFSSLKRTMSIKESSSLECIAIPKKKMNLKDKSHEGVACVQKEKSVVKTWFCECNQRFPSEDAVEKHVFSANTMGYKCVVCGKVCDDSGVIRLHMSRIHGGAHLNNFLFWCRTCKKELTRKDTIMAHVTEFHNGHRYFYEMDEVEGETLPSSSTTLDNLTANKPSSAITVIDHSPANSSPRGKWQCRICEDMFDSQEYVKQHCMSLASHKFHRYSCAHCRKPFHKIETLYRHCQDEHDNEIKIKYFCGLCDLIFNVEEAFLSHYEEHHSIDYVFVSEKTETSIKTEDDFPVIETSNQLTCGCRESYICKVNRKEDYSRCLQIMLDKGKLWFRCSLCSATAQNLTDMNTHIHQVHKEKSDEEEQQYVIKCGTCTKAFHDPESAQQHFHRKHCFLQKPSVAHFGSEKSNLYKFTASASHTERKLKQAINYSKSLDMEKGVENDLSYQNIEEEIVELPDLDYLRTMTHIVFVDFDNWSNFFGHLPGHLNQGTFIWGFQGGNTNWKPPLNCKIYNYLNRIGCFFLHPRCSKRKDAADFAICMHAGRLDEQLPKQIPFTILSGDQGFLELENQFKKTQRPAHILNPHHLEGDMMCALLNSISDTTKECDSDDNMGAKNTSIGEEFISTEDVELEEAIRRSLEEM
UniProt Q9Y4P8, sequence (Q9Y4P8 whole entry, looked up): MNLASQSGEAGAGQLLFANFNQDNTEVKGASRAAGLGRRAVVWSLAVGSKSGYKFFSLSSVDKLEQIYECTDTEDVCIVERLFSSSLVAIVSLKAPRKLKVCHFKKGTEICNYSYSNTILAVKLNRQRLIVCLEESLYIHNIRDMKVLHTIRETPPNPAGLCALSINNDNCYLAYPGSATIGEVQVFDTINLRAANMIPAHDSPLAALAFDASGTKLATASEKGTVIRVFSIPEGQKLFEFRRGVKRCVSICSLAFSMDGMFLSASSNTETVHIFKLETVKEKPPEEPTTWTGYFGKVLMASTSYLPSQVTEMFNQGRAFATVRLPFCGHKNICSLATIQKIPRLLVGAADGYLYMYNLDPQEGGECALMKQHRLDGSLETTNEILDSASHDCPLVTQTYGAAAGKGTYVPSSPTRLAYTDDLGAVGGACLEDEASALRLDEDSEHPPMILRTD
UniProt O75362, sequence (O75362 whole entry, looked up): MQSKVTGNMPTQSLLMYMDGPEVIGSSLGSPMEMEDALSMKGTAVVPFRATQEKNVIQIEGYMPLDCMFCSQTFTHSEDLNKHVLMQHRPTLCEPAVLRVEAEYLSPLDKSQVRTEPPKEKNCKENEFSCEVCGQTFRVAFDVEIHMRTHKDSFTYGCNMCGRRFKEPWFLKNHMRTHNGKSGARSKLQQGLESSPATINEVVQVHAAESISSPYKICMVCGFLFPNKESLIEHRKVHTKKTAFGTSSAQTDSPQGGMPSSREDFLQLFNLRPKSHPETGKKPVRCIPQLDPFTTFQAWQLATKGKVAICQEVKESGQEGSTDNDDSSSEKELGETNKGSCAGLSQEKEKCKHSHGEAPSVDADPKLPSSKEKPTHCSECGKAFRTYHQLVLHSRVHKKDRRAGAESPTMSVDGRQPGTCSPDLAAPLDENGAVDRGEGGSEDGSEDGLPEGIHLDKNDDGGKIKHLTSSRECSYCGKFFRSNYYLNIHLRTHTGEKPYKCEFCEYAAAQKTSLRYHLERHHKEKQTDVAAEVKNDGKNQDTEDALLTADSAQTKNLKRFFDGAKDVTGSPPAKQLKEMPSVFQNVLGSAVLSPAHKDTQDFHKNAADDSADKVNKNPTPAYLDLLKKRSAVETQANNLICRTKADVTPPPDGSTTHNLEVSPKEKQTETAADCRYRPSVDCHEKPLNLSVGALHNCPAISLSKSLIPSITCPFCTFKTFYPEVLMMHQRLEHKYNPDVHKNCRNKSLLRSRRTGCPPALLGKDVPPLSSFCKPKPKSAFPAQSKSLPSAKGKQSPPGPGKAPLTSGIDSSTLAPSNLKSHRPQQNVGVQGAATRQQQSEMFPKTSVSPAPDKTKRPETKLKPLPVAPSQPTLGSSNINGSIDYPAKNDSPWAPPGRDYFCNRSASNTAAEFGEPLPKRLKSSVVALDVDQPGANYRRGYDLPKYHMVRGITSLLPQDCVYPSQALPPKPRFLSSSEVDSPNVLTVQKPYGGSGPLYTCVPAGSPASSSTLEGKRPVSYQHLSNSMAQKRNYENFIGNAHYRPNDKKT
UniProt Q92618, sequence (Q92618 whole entry, looked up): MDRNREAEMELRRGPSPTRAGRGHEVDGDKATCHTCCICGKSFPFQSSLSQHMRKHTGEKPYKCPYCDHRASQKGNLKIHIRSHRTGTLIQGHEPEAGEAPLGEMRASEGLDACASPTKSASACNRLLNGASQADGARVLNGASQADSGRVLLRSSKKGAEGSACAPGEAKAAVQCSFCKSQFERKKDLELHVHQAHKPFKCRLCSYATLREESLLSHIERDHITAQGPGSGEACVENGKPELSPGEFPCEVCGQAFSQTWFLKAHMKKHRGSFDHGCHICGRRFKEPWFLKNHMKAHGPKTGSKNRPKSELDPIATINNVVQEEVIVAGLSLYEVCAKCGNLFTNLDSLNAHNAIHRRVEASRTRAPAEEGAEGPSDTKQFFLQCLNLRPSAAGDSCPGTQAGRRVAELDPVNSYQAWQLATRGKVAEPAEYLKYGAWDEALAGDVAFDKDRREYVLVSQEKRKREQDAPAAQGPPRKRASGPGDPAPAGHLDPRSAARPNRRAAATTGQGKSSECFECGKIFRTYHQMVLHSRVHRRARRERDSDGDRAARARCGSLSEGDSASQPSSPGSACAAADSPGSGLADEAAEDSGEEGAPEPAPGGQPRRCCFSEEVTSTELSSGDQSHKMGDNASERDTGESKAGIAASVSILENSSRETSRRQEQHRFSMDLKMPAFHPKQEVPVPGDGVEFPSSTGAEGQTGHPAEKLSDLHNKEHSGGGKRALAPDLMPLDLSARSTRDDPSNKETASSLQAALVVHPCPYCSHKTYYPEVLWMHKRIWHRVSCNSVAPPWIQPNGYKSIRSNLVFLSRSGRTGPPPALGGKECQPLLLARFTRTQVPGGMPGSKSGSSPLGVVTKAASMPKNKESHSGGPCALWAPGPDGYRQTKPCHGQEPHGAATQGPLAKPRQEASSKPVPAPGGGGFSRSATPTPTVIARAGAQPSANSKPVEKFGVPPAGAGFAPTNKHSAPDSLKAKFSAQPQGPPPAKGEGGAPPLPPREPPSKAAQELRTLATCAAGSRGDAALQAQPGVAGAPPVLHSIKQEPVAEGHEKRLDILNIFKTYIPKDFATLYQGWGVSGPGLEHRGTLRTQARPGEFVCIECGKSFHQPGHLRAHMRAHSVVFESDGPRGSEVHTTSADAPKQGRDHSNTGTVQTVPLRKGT
UniProt Q8N6M9, sequence (Q8N6M9 whole entry): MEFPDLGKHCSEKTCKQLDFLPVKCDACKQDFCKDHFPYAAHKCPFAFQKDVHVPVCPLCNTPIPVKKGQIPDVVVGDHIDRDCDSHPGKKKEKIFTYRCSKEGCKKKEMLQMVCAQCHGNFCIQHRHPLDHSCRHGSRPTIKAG

Compound in one assay: Cc1cc(ccc1-c1ccccc1)C(=O)N1CCCN(CC1)C(=O)CCl [compound 10]
Briefly: probe-labelled cysteine peptide fold change vs DMSO (competition) (log2 fold change); higher = less target engagement (more negative = stronger competition). As to conditions: 10 µM; THP-1; incubation time: 4 h.
As for “ZNF280C_Q8ND82_388_ICELSFETEHILLQHMK (UniProt Q8ND82)”, the “probe-labelled cysteine peptide fold change” value came to 0.00547.
On the same count and under the same terms, to “ZNF189_O75820_262_CSDCGK<|>ZSCAN22_P52741_466_CSDCGK<|>ZNF16_Q09FC8_435_CSDCGK<|>ZNF81_Q2M218_640_CSDCGK<|>ZNF134_Q5JVG2_290_CSDCGK<|>ZNF415_Q8N8J6_574_CSDCGK (UniProt Q8N8J6+Q5JVG2+Q2M218+Q09FC8+P52741+O75820)” belongs 0.0389.
The same measure, in the same setting: in the case of “ZBTB7A_O95365_490_DGCNGVPSR (UniProt O95365)” it was 0.000157; in that of “WDR44_Q5JSH3_701_LITAANFCQNGK (UniProt Q5JSH3)”, -0.0485.
Same read-out and setting: to “ZW10_O43264_588_RLGTECFLAQMR (UniProt O43264)” belongs 0.00573; to “WDR48_Q8TAF3_366_GGASIIQCHILNDKR (UniProt Q8TAF3)”, 0.239; to “WDFY4_Q6ZS81_88_AWEHSVGIICFPSLQR (UniProt Q6ZS81)”, -0.23.
Consider “ZFYVE19_Q96K21_435_CAGCDGDLFCAR (UniProt Q96K21)”, for which the “probe-labelled cysteine peptide fold change” value is 0.0027.
The same measure, in the same setting: in the case of “ZYX_Q15942_467_AYHPHCFTCVVCAR (UniProt Q15942)” it was 0.229.
Turning to “ZNF516_Q92618_165_KGAEGSACAPGEAK (UniProt Q92618)”, the “probe-labelled cysteine peptide fold change” value amounted to 0.0165.
Same read-out and setting: in the case of “ZNF451_Q9Y4E5_150_TGTINCGTK (UniProt Q9Y4E5)” it was -0.175.
The same measure, in the same setting: in the case of “ZNF430_Q9H8G1_138_CGHEDLQLR (UniProt Q9H8G1)” it was -0.195; in that of “XPO4_Q9C0E2_723_ANLVIQCENWWNLAK (UniProt Q9C0E2)”, 0.102.
On the same count and under the same terms, in the case of “WIPI2_Q9Y4P8_430_LAYTDDLGAVGGACLEDEASALRLDEDSEHPPMILR (UniProt Q9Y4P8)” it was -0.352.
Consider “ZNF76_P36508_342_HHVVHTHCK (UniProt P36508)”, for which the “probe-labelled cysteine peptide fold change” value was -0.115.
On to “WDR43_Q15061_291_LAVVCR (UniProt Q15061)”, for which the “probe-labelled cysteine peptide fold change” value amounted to 0.0146.
The same measure, in the same setting: to “ZC3H10_Q96K80_140_EEVPICR (UniProt Q96K80)” belongs -0.106.
For “WDR77_Q9BQA1_186_DSVFLSCSEDNR (UniProt Q9BQA1)”, the “probe-labelled cysteine peptide fold change” value is 0.136.
Still for that read-out and setting: in the case of “ZMYM2_Q9UBW7_612_LYNFCNSSCVAK (UniProt Q9UBW7)” it was -0.192; in that of “YY1_P25490_390_IHTGDRPYVCPFDGCNK (UniProt P25490)”, 0.136.
On the same count and under the same terms, in the case of “ZMYM2_Q9UBW7_608_LYNFCNSSCVAK (UniProt Q9UBW7)” it was -0.186; in that of “ZNF687_Q8N1G0_91_NTVCPEQSEALAGGSAGDGAQAAGVTK (UniProt Q8N1G0)”, -0.392.
Still for that read-out and setting: in the case of “WDR77_Q9BQA1_172_AHAAQVTCVAASPHK (UniProt Q9BQA1)” it was 0.0618.
“WDR3_Q9UNX4_183_WWDLDTQHCFK (UniProt Q9UNX4)”: the “probe-labelled cysteine peptide fold change” value is 0.0656.
Same read-out and setting: in the case of “ZFAND2A_Q8N6M9_84_GQIPDVVVGDHIDRDCDSHPGK (UniProt Q8N6M9)” it was 1.7; in that of “XPO4_Q9C0E2_492_IAAEHCIPLLTSLLEER (UniProt Q9C0E2)”, 0.012; in that of “YWHAG_P61981_194_LGLALNYSVFYYEIQNAPEQACHLAK (UniProt P61981)”, 0.0292.
On the same count and under the same terms, to “YAE1_Q9NRH1_143_SITPPSHVVDLLDSIEDMDLCHVVPAEK (UniProt Q9NRH1)” belongs -0.335; to “ZRANB2_O95218_20_CGNVNFAR (UniProt O95218)”, -0.0495; to “ZNF691_Q5VV52_260_THTGERPYECTECGR (UniProt Q5VV52)”, 0.396.
Still for that read-out and setting: in the case of “ZFAND2B_Q8WV99_134_HRHPLDHDCSGEGHPTSR (UniProt Q8WV99)” it was -0.148; in that of “ZNF217_O75362_641_SAVETQANNLICR (UniProt O75362)”, -0.181.

The assay is the same for the next values; noted with them: 50 µM; THP-1; incubation time: 4 h.
With “ZNF280C_Q8ND82_388_ICELSFETEHILLQHMK (UniProt Q8ND82)”, the “probe-labelled cysteine peptide fold change” value came to 0.0405.
Turning to “ZNF189_O75820_262_CSDCGK<|>ZSCAN22_P52741_466_CSDCGK<|>ZNF16_Q09FC8_435_CSDCGK<|>ZNF81_Q2M218_640_CSDCGK<|>ZNF134_Q5JVG2_290_CSDCGK<|>ZNF415_Q8N8J6_574_CSDCGK (UniProt Q8N8J6+Q5JVG2+Q2M218+Q09FC8+P52741+O75820)”, the “probe-labelled cysteine peptide fold change” value stood at 0.142.
On the same count and under the same terms, in the case of “ZBTB7A_O95365_490_DGCNGVPSR (UniProt O95365)” it was -0.0775; in that of “WDR44_Q5JSH3_701_LITAANFCQNGK (UniProt Q5JSH3)”, 0.165.
Still for that read-out and setting: in the case of “ZW10_O43264_588_RLGTECFLAQMR (UniProt O43264)” it was -0.0952; in that of “WDR48_Q8TAF3_366_GGASIIQCHILNDKR (UniProt Q8TAF3)”, -0.0402.
“WDFY4_Q6ZS81_88_AWEHSVGIICFPSLQR (UniProt Q6ZS81)”: the “probe-labelled cysteine peptide fold change” value was found to be 0.423.
The same measure, in the same setting: to “ZFYVE19_Q96K21_435_CAGCDGDLFCAR (UniProt Q96K21)” belongs -0.124; to “ZYX_Q15942_467_AYHPHCFTCVVCAR (UniProt Q15942)”, 0.194; to “ZNF516_Q92618_165_KGAEGSACAPGEAK (UniProt Q92618)”, -0.317.
For the target “ZNF451_Q9Y4E5_150_TGTINCGTK (UniProt Q9Y4E5)”, the “probe-labelled cysteine peptide fold change” value was -1.18.
On to “ZNF430_Q9H8G1_138_CGHEDLQLR (UniProt Q9H8G1)”, for which the “probe-labelled cysteine peptide fold change” value is -0.412.
Same read-out and setting: to “XPO4_Q9C0E2_723_ANLVIQCENWWNLAK (UniProt Q9C0E2)” belongs -0.0501.
On the same count and under the same terms, to “WIPI2_Q9Y4P8_430_LAYTDDLGAVGGACLEDEASALRLDEDSEHPPMILR (UniProt Q9Y4P8)” belongs -0.0492.
Same read-out and setting: in the case of “ZNF76_P36508_342_HHVVHTHCK (UniProt P36508)” it was -0.0476; in that of “WDR43_Q15061_291_LAVVCR (UniProt Q15061)”, 0.0317.
For “ZC3H10_Q96K80_140_EEVPICR (UniProt Q96K80)”, the “probe-labelled cysteine peptide fold change” value stood at 0.152.
Same read-out and setting: to “WDR77_Q9BQA1_186_DSVFLSCSEDNR (UniProt Q9BQA1)” belongs 0.227; to “ZMYM2_Q9UBW7_612_LYNFCNSSCVAK (UniProt Q9UBW7)”, -1.33; to “YY1_P25490_390_IHTGDRPYVCPFDGCNK (UniProt P25490)”, 0.715.
Same read-out and setting: to “ZMYM2_Q9UBW7_608_LYNFCNSSCVAK (UniProt Q9UBW7)” belongs -1.35.
On the same count and under the same terms, to “ZNF687_Q8N1G0_91_NTVCPEQSEALAGGSAGDGAQAAGVTK (UniProt Q8N1G0)” belongs -0.0527.
As to “WDR77_Q9BQA1_172_AHAAQVTCVAASPHK (UniProt Q9BQA1)”, the “probe-labelled cysteine peptide fold change” value was 0.254.
Same read-out and setting: to “WDR3_Q9UNX4_183_WWDLDTQHCFK (UniProt Q9UNX4)” belongs 0.271; to “ZFAND2A_Q8N6M9_84_GQIPDVVVGDHIDRDCDSHPGK (UniProt Q8N6M9)”, 3.88.
Still for that read-out and setting: in the case of “XPO4_Q9C0E2_492_IAAEHCIPLLTSLLEER (UniProt Q9C0E2)” it was 0.2; in that of “YWHAG_P61981_194_LGLALNYSVFYYEIQNAPEQACHLAK (UniProt P61981)”, 0.41.
Still for that read-out and setting: to “YAE1_Q9NRH1_143_SITPPSHVVDLLDSIEDMDLCHVVPAEK (UniProt Q9NRH1)” belongs 0.0421; to “ZRANB2_O95218_20_CGNVNFAR (UniProt O95218)”, -0.314.
For “ZNF691_Q5VV52_260_THTGERPYECTECGR (UniProt Q5VV52)”, the “probe-labelled cysteine peptide fold change” value was 1.19.
Still for that read-out and setting: to “ZFAND2B_Q8WV99_134_HRHPLDHDCSGEGHPTSR (UniProt Q8WV99)” belongs 0.178.
Still for that read-out and setting: to “ZNF217_O75362_641_SAVETQANNLICR (UniProt O75362)” belongs -0.0706.
